# From PubChem BioAssay AID630 (Emory University Molecular Libraries Screening Center, 2007)
# The whole screen tested about 88,000 compounds, of which about 260 (0.3%) were called active. The sample holds actives, similar compounds and a random draw of the others, so the mix is not that of the screen. Unmarked numbers belong to inactive results.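 How the source made its calls: active means compounds that reduce the energy-transfer binding signal between the protein and its labelled peptide by more than half; inactive means the rest.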
# Target: Mothers against decapentaplegic homolog 3 (Homo sapiens) (UniProt P84022)
# Sequence (P84022 whole entry, looked up): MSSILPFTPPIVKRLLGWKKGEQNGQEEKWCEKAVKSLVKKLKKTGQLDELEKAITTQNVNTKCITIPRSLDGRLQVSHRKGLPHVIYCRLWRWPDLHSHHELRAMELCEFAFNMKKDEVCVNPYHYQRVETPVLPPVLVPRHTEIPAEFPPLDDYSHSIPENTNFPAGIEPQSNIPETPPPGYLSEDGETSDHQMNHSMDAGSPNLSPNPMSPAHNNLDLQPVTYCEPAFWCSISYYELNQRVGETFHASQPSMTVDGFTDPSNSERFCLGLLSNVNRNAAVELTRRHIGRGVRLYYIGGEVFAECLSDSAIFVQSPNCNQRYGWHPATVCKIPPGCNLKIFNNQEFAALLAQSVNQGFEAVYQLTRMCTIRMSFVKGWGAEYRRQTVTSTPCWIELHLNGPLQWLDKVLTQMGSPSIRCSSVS
# Experiment: Smad3/FoxH1 peptide binding inhibitors, primary screen, biochemical, TR-FRET (AID 630);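 further: 0% = Smad3 plus labelled peptide maximal FRET and 100% = peptide-only background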
# Details: TR-FRET Smad3/Dy647-FoxH1 peptide binding, europium anti-His; at 25 µM; hits give high values
row,SMILES,inhibition
1,CN(C)C(=O)c1cc(Br)ccc1Cl,1.18%
2,O=C(O)[C@@H]1CCc2ccc3ccccc3c2[C@H]1c1cccc2ccccc12,-9.06%
3,Nn1c(Cc2cccc3ccccc23)nnc1SCC(=O)N1CC(=O)Nc2ccccc21,-9.99%
4,Oc1c(Br)cc(CN(Cc2cc(Br)c(O)c(Br)c2)C2CCCCC2)cc1Br,98.7% (active)
5,N#C/C(=C(\O)CCl)c1nnc2n1CCCCC2,0.54%
6,O=C(CSCc1ccccc1)N1CCc2ccccc21,-1.3%
7,Cc1nn(Cc2ccccc2)c2c1C(c1ccccc1)C(C#N)=C(N)O2 (stereo not given),5.74%
8,C=CCO/N=C(\C)c1c(O)c(C)c(-c2ccccc2)n(-c2ccccc2)c1=O,0.29%
9,CCOC(=O)c1c(NC(=O)CCl)sc(C(=O)N(CC)CC)c1C,14.1%
10,COc1ccc(N/N=C2/CCCCC2=O)cc1,-1.11%
11,CC(=O)Nc1ccc(OCC(O)CN2CCN(c3ccccc3Cl)CC2)cc1 (stereo not given),4.39%
12,CC(NC(=O)C1CCC(CNc2c(N3CCOCC3)c(=O)c2=O)CC1)c1ccccc1 (stereo not given),-2.58%
13,Cc1cccc(C(=O)O)c1C[C@@H]1NCC[C@@H]2c3ccccc3N[C@@H]12,8.15%
14,Cc1oc2nc(SCC(=O)Nc3ccc(S(N)(=O)=O)cc3)nc(NC(=O)c3ccccc3)c2c1C,-117%
15,Cc1ccc(-n2ccc(=O)c(C(=O)O)n2)cc1,0.02%
16,CC(C)CNC(=S)NNC(=O)c1nn(C)cc1Cl,3.44%
17,FC(F)(F)c1cnc(Oc2ccccc2-c2nnc(-c3ccc(Cl)cc3)o2)c(Cl)c1,6.7%
18,CCOC(=O)c1ccc2c(c1)nc(SCC(=O)NC(C)C)n2CC,20%
19,O=C(NCC(=O)N(Cc1cccs1)C(C(=O)NC1CCCCC1)c1ccco1)c1cccs1 (stereo not given),0.62%
20,Cc1cc2c(cc1C)NC1=C(N2)O[C@H](c2c[nH]c3ccc(COc4ccccc4)cc23)C1=O,81.3% (active)
21,O=C(Nc1ccc(Oc2ccccc2)cc1)c1ccco1,-3.88%
22,O=S(=O)(O)c1ccc(O)c2ncccc12.O=S(=O)(O)c1ccc(O)c2ncccc12.[Zn],63.9% (active)
23,COc1ccc2c(c1)cc1n2CCN=C1NN,17.3%

row,SMILES,inhibition
1,COCCOCCn1cnc2ccccc21,8.15%
2,COc1ccccc1CNS(=O)(=O)c1ccc(C)cc1,9.13%
3,Cc1c(O)c(Br)c(C)c(O)c1Br (tested in a mixture with another compound),94% (active)
4,COc1ccc(NC(=O)C(CC(C)C)NS(=O)(=O)c2ccc3c(c2)CCN3C(C)=O)cc1OC (stereo not given),2.09%
5,Cc1cccc(-n2c(Cc3cc(=O)[nH]c(=O)[nH]3)nnc2SC(C)C)c1,62% (active)
6,Cc1ccc(C2C(C#N)C(C#N)N3CCCN23)cc1 (stereo not given),-8.98%
7,O=C(NC1(C(F)(F)F)NC(=O)N(Cc2cccnc2)C1=O)c1ccccc1Cl (stereo not given),40.1%
8,COc1ccc(Nc2cc(=O)oc3ccccc23)cc1,1.47%
9,Cc1cccn2c(=O)c(/C=C(\C#N)S(=O)(=O)c3ccc(Cl)cc3)c(N3CCC(C(N)=O)CC3)nc12,0.22%
10,C[C@H]1O[C@@H](CC(=O)O)Cc2c1c(O)c1c(O)cc(-c3cc(=O)c4c(=O)c5c(c(=O)c=4c3=O)C[C@H](CC(=O)O)O[C@@H]5C)c(O)c1c2O,95.5% (active)
11,C[C@H](CCC(=O)O)[C@@H]1CC[C@@H]2[C@H]3CC[C@H]4C[C@@H](O)CC[C@]4(C)[C@@H]3C[C@H](O)[C@]21C,-5.18%
12,Cc1ccccc1-n1c(C)cc(/C=C2\NC(=O)NC2=O)c1C,10.8%
13,O=C(O)COc1c(Cl)cc(Cl)c2cccnc12,-8.45%
14,CC1(C)C2CCC13CS(=O)(=O)NC3C2 (stereo not given),7.24%
15,CCCCOc1ccc(N(CC(=O)NCC2CCCO2)C(=O)CCC(=O)Nc2cc(C)ccn2)cc1 (stereo not given),2.38%
16,CCCn1c(C)cc(C(=O)COC(=O)c2c(C)nn(-c3ccccc3)c2C)c1C,-7.34%
17,Cc1ccc(C)c(N2C(=O)CS/C2=N\NC(=O)c2ccccc2Cl)c1,3.21%
18,N#CC1=C(N)N(c2ccccc2)C2=C(C(=O)CCC2)C1c1ccccc1 (stereo not given),-6.32%
19,CC(C)(C)NC(=O)CN(Cc1cccs1)C(=O)CNS(=O)(=O)c1ccccc1,-8.34%
20,Cc1cc(C)nc(N2CCN(c3ncnc4c3oc3ccccc34)CC2)n1,2.31%
21,Cc1cc(SCC(=O)c2ccccc2)nc(SCC(=O)c2ccccc2)n1,-1.72%
22,Cc1nc(NC(=O)C2CCCCC2)sc1C,10.5%
23,Cc1ccc(S(=O)(=O)NCC(C)NS(C)(=O)=O)cc1 (stereo not given),-1.07%

row,SMILES,inhibition
1,Cn1nc(-c2ccccc2)c(-c2nc(-c3ccc(Cl)cc3)no2)c1Cl,2.93%
2,CCCNC(=O)N1CCN(C(=O)NCCC)CC1,0.05%
3,COC(=O)c1cc(NC(=O)CC2C(=O)NCCN2C(=O)c2ccc(F)cc2)cc(C(=O)OC)c1 (stereo not given),-2.76%
4,Cc1ccc(CS(=O)(=O)CCC(=O)NC2CC2)cc1,6.21%
5,Cn1ncc2c(Nc3cccc4ccccc34)ncnc21,2.63%
6,Cc1cc(Cl)c(S(=O)(=O)N(C)C)cc1OCC(N)=O,-1.09%
7,O=C(O)[C@@H]1CS[C@]2(CCCN(Cc3ccccc3)C2)N1,7.7%
8,N#CC1=C(SCc2ccc(C#N)cc2)N=C(N)C(c2nc(-c3ccccc3)cs2)C12CCCCC2 (stereo not given),-3.23%
9,C/C(N[O-])=C(\C)[N+]([O-])=[Co].CC(=N\[O-])/C(C)=N/[O-].[CH2-]CCN1CCOCC1.c1ccncc1,25%
10,CCOCCCNC(=O)C(NC(=O)c1ccc(=O)[nH]c1)c1ccc(C)cc1 (stereo not given),-19.1%
11,COc1ccc(C2=NO[C@@H]3C(=O)N(Cc4ccccc4)C(=O)[C@H]23)cc1OC,4.9%
12,O=C(N/N=C/c1ccc(O)cc1)/C(=C/c1ccc([N+](=O)[O-])cc1)NC(=O)c1ccccc1,-3.81%
13,CCN1CCN(c2ncnc3c2oc2nc(C)c4c(c23)CC(C)(C)OC4)CC1,-8.93%
14,CC1(CC(=O)O)O[C@@H]2CCCCC[C@H]2O1 (tested in a mixture with another compound),14%
15,O=C(C1=C(O)C(=O)N(Cc2ccccc2)C1c1ccco1)c1ccco1 (stereo not given),12.4%
16,COC(=O)C1=C(C)Nc2ncnn2C1c1cccnc1 (stereo not given),-10.7%
17,O=C(O)c1nn(-c2ccc(Cl)cc2)c2c1C(=O)c1ccccc1C2=O,53.4% (active)
18,Cc1cc2nc(SCCN3CCOCC3)[nH]c2cc1C,2.4%
19,OC(COc1ccc2ccccc2c1)Cn1cncn1 (stereo not given),6.06%
20,COC(=O)C1=C(C(=O)c2ccc(C)cc2)C(c2ccccc2)n2nnnc2N1 (stereo not given),-4.2%
21,O=C(O)c1c(Br)c(Br)c(Br)c(Br)c1C1c2ccc(O)cc2Oc2cc(O)ccc21,93.1% (active)
22,COC(=O)c1ccccc1Sc1c(/C=N/OCc2ccc(Cl)cc2)c(C(F)(F)F)nn1C,1.08%
23,COc1cccc(-n2c(Cc3cc(=O)[nH]c(=O)[nH]3)nnc2SCC(=O)Nc2ccccc2)c1,4.97%

row,SMILES,inhibition
1,CCC1CCCCN1CCCNC(=O)C1CCC(Cn2c(=O)[nH]c3ccccc3c2=O)CC1 (stereo not given),14.2%
2,C[C@@]12CC[C@H]3c4ccc(O)cc4CC[C@@H]3[C@H]1CC[C@H]2OC(=O)CCC1CCCC1,39.6%
3,Cc1ccc(-c2cnc(NC(=O)CCC(=O)N(C)Cc3ccccc3)n2C)cc1,8.43%
4,Cc1cc2cc(CNC(=O)c3cccs3)ccc2[nH]1,4.85%
5,FC(F)(F)c1ccc2nnc(-c3c(Cl)cccc3Cl)n2c1,-1.74%
6,Cc1cccc(NC(=O)CSc2nc3c(c(=O)[nH]2)CCCC3)c1C,5.9%
7,CCOc1ccc(C(O)Cc2nc3ccccc3n2C)cc1 (stereo not given),3.1%
8,Cc1ccnc(NC(=O)c2ccc(NC(=O)c3ccco3)cc2)c1,8.59%
9,Cc1ccc(S(=O)(=O)N(C)C2(C)CCS(=O)(=O)C2)cc1 (stereo not given),-7.37%
10,Cn1c2c(c(=O)n(C)c1=O)C(c1cccc([N+](=O)[O-])c1)Nc1ccccc1O2 (stereo not given),-10.5%
11,O=C(c1cccc(N2CCCC2=O)c1)N1CCOCC1,-6%
12,CC1=CC(=O)C=CC1(C)C(Cl)(Cl)Cl (stereo not given),-10.9%
13,Cc1cccc(NC(=O)/C(=C\c2ccco2)NC(=O)c2ccccc2)c1,-5.56%
14,COC(=O)c1ccc(NC(=O)C23CC4CC(C2)CC(n2cnc(Cl)n2)(C4)C3)cc1,4.51%
15,CCOc1ccc(NC(=O)C2CCCN(C(=O)Nc3ccccc3)C2)cc1 (stereo not given),10.5%
16,CN(C)c1ccc(CNC2C3CC4CC(C3)CC2C4)cc1 (stereo not given),8.16%
17,Cc1noc(COc2ccccc2OCc2onc(C)c2Cl)c1Cl,-10.7%
18,Cc1ccc(NC(=O)CSCC(=O)N2CCOCC2)cc1,8.2%
19,CC(C)(C)c1ccc(C(=O)NCC(=O)OCN2C(=O)c3ccccc3C2=O)cc1,-15.4%
20,Cc1ccccc1CSCCNC(=O)c1ccc(Cl)c(S(=O)(=O)N2CCOCC2)c1,4.77%
21,O=C(c1cc2sccc2n1Cc1ccc(F)cc1)N1CCc2ccccc21,4.44%
